Reference: PubChem BioAssay
Active and inactive are the calls of the source.

Key:
[1] = system: Human papillomavirus type 1a protein E7 (residues 44-93); experiment: small molecules binding HPV E7 44-93 – biochemical, small-molecule microarray, residues 44-93, 635 nm fluorescence, primary screen (AID 1108); conditions: fluorescence 635 nm, higher = more signal;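 also: E7 fragment applied at 1 µg/mL in TBST for 1 h at 4 C; score combines spot fluorescence with its signal to noise ratio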
[2] = hepatitis C replication reporter changes, two-sided – Huh7 cells, luciferase reporter, HCV replication inhibitor project, primary screen (AID 1109); conditions: Huh7 HCV replicon luciferase reporter, 48 h; higher = more signal;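 also: huh7 hepatoma cells harbouring a luciferase neomycin HCV replicon reporter; luciferase luminescence as measure of HCV replicon replication; test concentration not given here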
[3] = biological target: Left-right determination factor 2 (Homo sapiens) (UniProt O00292); experiment: small molecules binding LEFTY2 protein – biochemical, small-molecule microarray, 635 nm fluorescence scan, primary screen (AID 1110); conditions: higher = more signal
Chain of Left-right determination factor 2 (Homo sapiens) (O00292 whole entry, looked up): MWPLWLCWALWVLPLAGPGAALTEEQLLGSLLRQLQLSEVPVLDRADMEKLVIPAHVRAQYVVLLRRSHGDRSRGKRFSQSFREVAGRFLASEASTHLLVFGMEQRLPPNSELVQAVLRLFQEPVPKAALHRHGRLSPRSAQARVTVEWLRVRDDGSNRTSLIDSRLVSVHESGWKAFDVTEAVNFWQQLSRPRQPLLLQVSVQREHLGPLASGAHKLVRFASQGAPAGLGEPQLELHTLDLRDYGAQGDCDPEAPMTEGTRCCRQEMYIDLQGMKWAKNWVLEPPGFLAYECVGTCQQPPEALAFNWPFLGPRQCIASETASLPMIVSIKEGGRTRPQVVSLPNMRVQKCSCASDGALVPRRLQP

[4] = biological target: Calmodulin-1 (Homo sapiens) (UniProt P0DP23); experiment: small molecules binding calmodulin-1 with EGTA – biochemical, small-molecule microarray, Cy5-labelled CALM1, profiling panel (AID 1111); conditions: Cy5-CALM1 binding fluorescence, higher = more signal;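 also: labelled calmodulin applied in Tris saline Tween buffer holding calcium plus EGTA and DTT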
[5] = biological target: Calmodulin-1 (Homo sapiens) (UniProt P0DP23); experiment: small molecules binding Ca-loaded calmodulin-1 – biochemical, small-molecule microarray, Cy5-labelled CALM1, plus calcium, artefact control for SMM control-protein annotation, profiling panel (AID 1112); conditions: Cy5-CALM1 binding fluorescence, higher = more signal;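 also: score merges spot fluorescence with signal to noise from triplicate slides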
[6] = probe aWnt5a binding to arrayed compounds – biochemical, biotinylated probe, 635/667 nm fluorescence, primary screen (AID 1113); conditions: small-molecule microarray, higher = more signal;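 also: score merges 667 nm fluorescence intensity with signal-to-noise per printed feature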
[7] = probe aShh binding to arrayed compounds – biochemical, biotinylated probe, 635/667 nm fluorescence, primary screen (AID 1114); conditions: small-molecule microarray, higher = more signal;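 also: probe is biotin-labelled aShh protein from a stem cell growth factor screen; measures binding of labelled protein to compounds printed on the slide; score merges feature fluorescence at 667 nm with signal-to-noise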
[8] = probe aNog binding to arrayed compounds – biochemical, biotinylated probe, 635/667 nm fluorescence, primary screen (AID 1115); conditions: small-molecule microarray, higher = more signal;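 also: probe is biotinylated aNog protein used at 0.15 µg/mL for 1 h at 4 C; z-score combines 667 nm fluorescence of each spot with its signal to noise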
[9] = biological target: Torsin-1A-interacting protein 1 (Homo sapiens) (UniProt Q5JTV8); experiment: compound microarray binding of lysate hLAP1 – cell lysate, small-molecule microarray, COS7 lysate, 635/667 nm fluorescence, primary screen (AID 1116); conditions: 635 nm fluorescence, higher = more signal
Chain of Torsin-1A-interacting protein 1 (Homo sapiens) (Q5JTV8 whole entry, looked up): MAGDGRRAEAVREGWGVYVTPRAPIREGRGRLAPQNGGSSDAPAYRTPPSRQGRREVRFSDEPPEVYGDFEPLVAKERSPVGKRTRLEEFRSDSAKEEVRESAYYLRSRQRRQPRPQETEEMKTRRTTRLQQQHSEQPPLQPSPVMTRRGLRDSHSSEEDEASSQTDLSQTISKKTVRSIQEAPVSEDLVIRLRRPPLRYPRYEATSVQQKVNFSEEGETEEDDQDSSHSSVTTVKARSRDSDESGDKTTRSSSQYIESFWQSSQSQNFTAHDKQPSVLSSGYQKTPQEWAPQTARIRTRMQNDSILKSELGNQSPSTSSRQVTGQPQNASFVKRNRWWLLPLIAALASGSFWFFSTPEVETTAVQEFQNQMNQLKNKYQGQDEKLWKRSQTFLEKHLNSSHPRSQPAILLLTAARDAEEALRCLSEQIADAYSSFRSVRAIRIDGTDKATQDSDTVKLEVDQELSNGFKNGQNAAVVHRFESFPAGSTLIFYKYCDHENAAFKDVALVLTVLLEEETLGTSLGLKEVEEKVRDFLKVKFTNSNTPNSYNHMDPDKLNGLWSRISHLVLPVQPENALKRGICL

[10] = biological target: Alpha-bungarotoxin (Bungarus multicinctus) (UniProt P60615); experiment: compounds binding labelled alpha-BTX control protein – biochemical, small-molecule microarray, Alexa647 label, 635/667 nm fluorescence, artefact control for SMM control protein annotation, profiling panel (AID 1117); conditions: alpha-BTX-A647 binding fluorescence, higher = more signal
Chain of Alpha-bungarotoxin (Bungarus multicinctus) (P60615 whole entry, looked up): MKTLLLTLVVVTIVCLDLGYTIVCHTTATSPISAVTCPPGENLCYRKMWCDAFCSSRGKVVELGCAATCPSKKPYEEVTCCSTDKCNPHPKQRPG

Albumin (Bos taurus) = Albumin (Bos taurus) (UniProt P02769); experiment: compounds binding labelled BSA control protein – biochemical, small-molecule microarray, Alexa647 label, 635/667 nm fluorescence, artefact control for SMM control protein annotation, profiling panel (AID 1118); conditions: BSA-A647 binding, fluorescence 635 nm, higher = more signal;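 also: score merges 667 nm emission intensity and signal-to-noise per printed compound spot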
Chain of Albumin (Bos taurus) (P02769 whole entry, looked up): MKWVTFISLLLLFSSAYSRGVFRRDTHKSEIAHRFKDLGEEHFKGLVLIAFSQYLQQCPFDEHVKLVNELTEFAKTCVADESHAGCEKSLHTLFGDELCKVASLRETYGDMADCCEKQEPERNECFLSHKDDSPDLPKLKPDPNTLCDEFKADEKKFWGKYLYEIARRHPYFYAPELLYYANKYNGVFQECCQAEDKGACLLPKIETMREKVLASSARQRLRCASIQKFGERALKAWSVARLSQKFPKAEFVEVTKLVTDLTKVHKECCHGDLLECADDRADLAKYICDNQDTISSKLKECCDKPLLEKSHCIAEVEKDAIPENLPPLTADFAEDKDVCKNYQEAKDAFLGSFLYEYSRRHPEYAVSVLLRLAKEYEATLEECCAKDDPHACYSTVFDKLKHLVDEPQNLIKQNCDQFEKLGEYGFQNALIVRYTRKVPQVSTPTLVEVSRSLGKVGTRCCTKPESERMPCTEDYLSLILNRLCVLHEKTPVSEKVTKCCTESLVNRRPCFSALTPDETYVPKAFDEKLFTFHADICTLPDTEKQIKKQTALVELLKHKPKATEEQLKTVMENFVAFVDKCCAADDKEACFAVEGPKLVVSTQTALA

[11] = probe aXIP binding to arrayed compounds – biochemical, NeuroSMM set, 635/667 nm fluorescence, primary screen (AID 1119); conditions: small-molecule microarray, higher = more signal, called active from +8 up or from −8 down;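 also: probe is the protein aXip251-270 applied at 1 µg/mL to compound-printed slides; binding of probe to printed compounds measured as 667 nm fluorescence plus signal to noise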
[12] = probe aNOTCH3 binding on compound microarray – biochemical, small-molecule microarray, 635/667 nm fluorescence, primary screen (AID 1120); conditions: higher = more signal;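 also: probe is a biotin-tagged antibody raised against NOTCH3 rather than NOTCH3 protein; score merges spot fluorescence near 667 nm with spot signal to noise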
[13] = probe aNOTCH2 binding on compound microarray – biochemical, small-molecule microarray, 635/667 nm fluorescence, primary screen (AID 1121); conditions: higher = more signal;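 also: score merges feature fluorescence read at 667 nm with its signal to noise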
[14] = biological target: Carbonic anhydrase 2 (Homo sapiens) (UniProt P00918); experiment: compounds binding carbonic anhydrase 2 – biochemical, small-molecule microarray, Alexa647-labelled CAII, profiling panel (AID 1122); conditions: CAII-A647 binding fluorescence, higher = more signal
[15] = COS7 lysate on small-molecule microarray, probe aHis, 635 nm (AID 1123); conditions: COS7 cell lysate, fluorescence, higher = more signal;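 also: z-score combines 667nm fluorescence intensity with signal-to-noise per printed compound spot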
[16] = probe aLAP1 signal on lysate-treated microarray – cell lysate, small-molecule microarray, COS7 lysate, primary screen (AID 1124); conditions: probe aLAP1, fluorescence, higher = more signal;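 also: lysate comes from COS7 cells expressing LAP1 and is applied at 0.3 µg/mL; score merges spot fluorescence near 667 nm with signal-to-noise over triplicate slides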
Sam68 (KHDRBS1) = experiment: compounds binding KHDRBS1 protein – biochemical, small-molecule microarray, 635 nm fluorescence, primary screen (AID 1125); conditions: higher = more signal;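 also: score merges 667 nm channel intensity with signal to noise over triplicate slides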
[17] = system: Chordin-like protein 2 (CHRDL2); experiment: compounds binding chordin-like 2 – biochemical, small-molecule microarray, 635 nm fluorescence, primary screen (AID 1126); conditions: fluorescence 635 nm, higher = more signal;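 also: printed compound slides probed with Chrdl2 protein at 4 µg/mL for 1 h at 4 C; score merges 667 nm emission intensity with signal to noise over three replicate slides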
[18] = biological target: Concanavalin-A (Canavalia ensiformis) (UniProt P02866); experiment: compounds binding concanavalin A lectin – biochemical, small-molecule microarray, Alexa647 label, 635 nm, artefact control for SMM control protein annotation, primary screen (AID 1127); conditions: ConA-A647 binding fluorescence, higher = more signal;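 also: z combines 667 nm emission intensity with signal-to-noise across three replicate slides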
Chain of Concanavalin-A (Canavalia ensiformis) (P02866 whole entry, looked up): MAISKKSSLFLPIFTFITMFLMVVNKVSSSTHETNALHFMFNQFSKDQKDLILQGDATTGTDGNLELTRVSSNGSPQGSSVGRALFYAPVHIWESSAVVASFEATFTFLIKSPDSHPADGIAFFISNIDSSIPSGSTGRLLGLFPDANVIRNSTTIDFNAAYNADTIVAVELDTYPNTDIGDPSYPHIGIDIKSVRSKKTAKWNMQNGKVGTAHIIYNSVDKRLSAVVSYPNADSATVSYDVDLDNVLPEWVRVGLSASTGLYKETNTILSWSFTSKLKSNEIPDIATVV

C#CCCCON=C1C[C@@H](O)[C@@H](O)[C@@H]2[C@@H]3C(=O)N(CCC(=O)OCC)C(=O)[C@@H]3CC[C@@H]12
composite z-score [1]: -0.58
z-score [2]: -2.78
composite z-score [3]: -0.174
composite z-score [4]: -0.335
composite z-score [5]: 0.0811
composite z-score [6]: -0.0748
composite z-score [7]: 0.246
composite z-score [8]: 0.206
composite z-score [9]: -0.221
composite z-score [10]: 1.04
composite z-score (Albumin (Bos taurus)): 0.674
composite Z-score [11]: -0.521 (inactive)
composite z-score [12]: 0.0836
composite z-score [13]: -0.0404
composite z-score [14]: -0.0544
composite z-score [15]: 0.166
composite z-score [16]: 1.05
composite z-score (Sam68 (KHDRBS1)): -0.349
composite z-score [17]: 0.715
composite z-score [18]: -0.962

CS(=O)(=O)CCOC(=O)C1=CC(CCCO)=CC(c2cccs2)N(Cc2cccc(OC(F)(F)F)c2)C=C1C(=O)OCCS(C)(=O)=O (stereo not given)
composite z-score [1]: 0.729
z-score [2]: -2.77
composite z-score [3]: -0.224
composite z-score [4]: 2.31
composite z-score [5]: 1.36
composite z-score [6]: 0.055
composite z-score [7]: 0.261
composite z-score [8]: -0.0554
composite z-score [9]: 1.88
composite z-score [10]: 1.6
composite z-score (Albumin (Bos taurus)): 1.03
composite Z-score [11]: 0.0987 (inactive)
composite z-score [12]: 0.106
composite z-score [13]: -0.0358
composite z-score [14]: 0.809
composite z-score [15]: 1.1
composite z-score [16]: 0.678
composite z-score (Sam68 (KHDRBS1)): 1.18
composite z-score [17]: -0.607
composite z-score [18]: 1.16

[N-]=[N+]=NCc1ccccc1[C@@H]1OC(c2ccc(OCCCO)cc2)=N[C@]1(Cc1ccccc1)C(=O)N1CCOCC1
composite z-score [1]: 0.0452
z-score [2]: -2.03
composite z-score [3]: 0.343
composite z-score [4]: 1.93
composite z-score [5]: 1.05
composite z-score [6]: 0.141
composite z-score [7]: 0.26
composite z-score [8]: 1.9
composite z-score [9]: 3.31
composite z-score [10]: 1.62
composite z-score (Albumin (Bos taurus)): 0.923
composite Z-score [11]: 0.0976 (inactive)
composite z-score [12]: 0.387
composite z-score [13]: 0.34
composite z-score [14]: 0.514
composite z-score [15]: 3.06
composite z-score [16]: 0.827
composite z-score (Sam68 (KHDRBS1)): 1.32
composite z-score [17]: 0.766
composite z-score [18]: 1.16

CC(=O)OC[C@H]1O[C@H](CCON=C(C)CCN2CCc3nc(-c4ccccc4)c(-c4ccccc4)cc3C2)C=C[C@@H]1OC(C)=O
composite z-score [1]: 1.26
z-score [2]: -1.58
composite z-score [3]: 0.0439
composite z-score [4]: -0.205
composite z-score [5]: -0.174
composite z-score [6]: -0.0748
composite z-score [7]: -0.0425
composite z-score [8]: -0.273
composite z-score [9]: 0.624
composite z-score [10]: 1.57
composite z-score (Albumin (Bos taurus)): 0.768
composite Z-score [11]: 0.607 (inactive)
composite z-score [12]: 0.146
composite z-score [13]: -0.0877
composite z-score [14]: 0.181
composite z-score [15]: 0.761
composite z-score [16]: 0.466
composite z-score (Sam68 (KHDRBS1)): 0.975
composite z-score [17]: -0.0682
composite z-score [18]: -0.0278

CN(C)CCCNC(=O)[C@@H]1c2ccccc2C(=O)N(Cc2cc(F)cc(C(F)(F)F)c2)[C@H]1c1ccc(CO)cc1
composite z-score [1]: 0.7
z-score [2]: -0.734
composite z-score [3]: 0.643
composite z-score [4]: 0.509
composite z-score [5]: 0.0028
composite z-score [6]: -0.103
composite z-score [7]: -0.0904
composite z-score [8]: 1.39
composite z-score [9]: 0.886
composite z-score [10]: -0.0234
composite z-score (Albumin (Bos taurus)): 0.277
composite Z-score [11]: 0.451 (inactive)
composite z-score [12]: -0.0976
composite z-score [13]: -0.114
composite z-score [14]: 0.783
composite z-score [15]: 0.969
composite z-score [16]: 0.578
composite z-score (Sam68 (KHDRBS1)): 0.946
composite z-score [17]: 1.08
composite z-score [18]: 0.21

COCCOC(=O)N1C(=O)[C@@]2(c3cc(C#CC4(O)CCCCCC4)ccc31)[C@H](C(=O)N1CCN(c3ncccn3)CC1)[C@H]1C(=O)O[C@H](c3ccccc3)[C@H](c3ccccc3)N1[C@@H]2c1ccc(OCCO)cc1
composite z-score [1]: 1.01
z-score [2]: -1.38
composite z-score [3]: 0.519
composite z-score [4]: 0.942
composite z-score [5]: 0.0751
composite z-score [6]: 0.0136
composite z-score [7]: 0.637
composite z-score [8]: 0.42
composite z-score [9]: 0.889
composite z-score [10]: 1.33
composite z-score (Albumin (Bos taurus)): 0.408
composite Z-score [11]: -0.108 (inactive)
composite z-score [12]: 0.178
composite z-score [13]: -0.112
composite z-score [14]: 0.375
composite z-score [15]: 0.714
composite z-score [16]: 0.857
composite z-score (Sam68 (KHDRBS1)): 1.3
composite z-score [17]: 0.659
composite z-score [18]: 1.18
